Test results taken from PubChem BioAssay.
For part of these data: Measured potencies and affinities stand elsewhere. The source made the active and inactive calls.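 Rule for the calls, unless noted: active = fitted half-maximal concentration within 10 nM to 100 µM, steepness 0.5 to 2, significant signal drop, low assay interference; inactive = the rest.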

Columns and labels:
[1] = molecular target: Cell division control protein 42 homolog (Homo sapiens) (UniProt P60953); test: inhibition of fluorescent GTP binding to constitutively active Cdc42 – biochemical, multiplex bead flow cytometry, Bodipy-FL-GTP, dose response (AID 1333;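 active = fitted half-maximal concentration within the tested dose range, moderate curve steepness, a statistically real signal drop, and little compound fluorescence or tag-binding interference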)
[2] = molecular target: Cell division control protein 42 homolog (Homo sapiens) (UniProt P60953); test: inhibition of fluorescent GTP binding to wildtype Cdc42 – biochemical, multiplex bead flow cytometry, Bodipy-FL-GTP, dose response (AID 1334;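 active = fitted half-maximal concentration within the tested range, moderate curve steepness, significant signal drop, and little compound fluorescence or bead-linkage interference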); conditions: bead-based flow cytometry, Bodipy-FL-GTP binding to GST-Cdc42; at 100 µM (top of the series) unless noted
[3] = molecular target: GTPase HRas (Homo sapiens) (UniProt P01112); test: Ras wt fluorescent GTP loading blockade – biochemical, wildtype, multiplex bead flow cytometry, dose response (AID 1335); conditions: bead-based flow cytometry, Bodipy-GTP binding to GST-Ras; at 100 µM (top of the series) unless noted
[4] = test system: Ras-related protein Rab-7a (dog), GTP binding; test: blockers of fluorescent GTP binding to Rab7 – biochemical, wildtype, multiplex bead flow cytometry, dose response (AID 1336; call rule not given here)
[5] = molecular target: Ras-related C3 botulinum toxin substrate 1 (Homo sapiens) (UniProt P63000); test: inhibition of wildtype Rac1 nucleotide loading – biochemical, multiplex bead flow cytometry, dose response (AID 1340;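 active = dose curve with midpoint inside tested range, moderate steepness, plateau gap beyond fit error, low compound glow and bead-link interference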); conditions: GST-Rac1 beads, Bodipy-FL-GTP binding; at 100 µM (top of the series) unless noted
[6] = molecular target: GTPase HRas (Homo sapiens) (UniProt P01112); test: blockade of GTP loading onto mutant Ras – biochemical, activated mutant, multiplex bead flow cytometry, dose response (AID 1341;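 active = dose-response curve with midpoint inside the tested range, moderate steepness, significant amplitude and little compound fluorescence or bead-attachment interference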;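 note: GST-tagged constitutively activated Ras mutant immobilized on beads and multiplexed with other GTPases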)

Cell division control protein 42 homolog (Homo sapiens), sequence (P60953 whole entry, looked up): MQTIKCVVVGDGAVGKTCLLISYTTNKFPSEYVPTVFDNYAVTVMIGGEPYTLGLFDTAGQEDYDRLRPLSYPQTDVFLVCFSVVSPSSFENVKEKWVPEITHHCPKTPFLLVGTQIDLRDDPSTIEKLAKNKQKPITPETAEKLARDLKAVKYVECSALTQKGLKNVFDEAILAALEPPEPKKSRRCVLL
GTPase HRas (Homo sapiens), sequence (P01112 whole entry, looked up): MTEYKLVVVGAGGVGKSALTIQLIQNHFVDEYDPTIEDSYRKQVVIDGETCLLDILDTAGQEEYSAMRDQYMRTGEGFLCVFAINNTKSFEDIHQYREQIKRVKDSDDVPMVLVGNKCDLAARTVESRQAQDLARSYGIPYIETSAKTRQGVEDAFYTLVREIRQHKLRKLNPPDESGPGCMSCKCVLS

| SMILES | outcome [1] | fluorescence, percent of control (lower = inhibition) [2] | GTP binding, percent of control [3] | outcome [4] | GTP binding signal, raw median fluorescence (lower = inhibition) (MCF (arbitrary fluorescence units)) [5] | outcome [6] |
| --- | --- | --- | --- | --- | --- | --- |
| CSc1nc2ccc(NC(=O)C3CC(=O)N(Cc4ccco4)C3)cc2s1 (stereo not given) | inactive | 34% | 75.3% | inactive | 195 | inactive |
| Cc1ccc(C(=O)O)c(OCCc2c(C)cccc2C)n1 | inactive | 64.4% | 224% | inactive | 57 | inactive |
| COc1cc(/C=C2/SC(=Nc3ccc(O)cc3)NC2=O)cc(OC)c1O | inactive | 39.8% | 84.1% | inactive | 231 | inactive |
| CSc1nsc(SC)c1NC(=O)OC1CCCCC1 | inactive | 43% | 63.4% | inactive | 196 | inactive |
| O=c1c2ccccc2nc2c3ccccc3c(NCc3ccco3)nn12 | inactive | 80.4% | 122% | inactive | 144 | inactive |
| O=C1C2CC=CCC2C(=O)N1c1ncn[nH]1 (stereo not given) | inactive | 97.2% | 161% | inactive | 189 | inactive |
| COC(=O)c1ccccc1NC(=O)CSCC(=O)Nc1ccccc1OC | inactive | 37.9% | 81.9% | inactive | 230 | inactive |
| COc1ccc(-c2nnc(S/C(=C/c3ccc(Cl)cc3)C(=O)O)o2)cc1 | inactive | 35.8% | 81.6% | inactive | 218 | inactive |
| O=C(Cc1ccc(Nc2nc(=S)[nH]c3ccccc23)cc1)NC1CCCCC1 | inactive | 25.9% | 61.6% | inactive | 153 | inactive |
| Cn1c(=O)c2c(nc(N/N=C/c3ccco3)n2C)n(C)c1=O | inactive | 31.1% | 69.2% | inactive | 165 | inactive |
| Cc1cccc(OCCSc2nc3ccccc3n2CC(=O)O)c1C | inactive | 58.6% | 87.7% | inactive | 30.5 | inactive |
| Cn1c(=O)c2c(ncn2CC(O)CNc2cccc(Cl)c2)n(C)c1=O (stereo not given) | inactive | 47.1% | 101% | inactive | 363 | inactive |
| N=c1oc2ccc3ccccc3c2cc1-c1nc(-c2ccccc2)cs1 | inactive | 32.3% | 75% | inactive | 209 | inactive |
| O=c1c2ccccc2nc2c3ccccc3c(NCCN3CCOCC3)nn12 | inactive | 42.6% | 52.2% | inactive | 132 | inactive |
| COC(=O)c1cc(NC(=O)c2cccc(Cl)c2)c(=O)oc1/C=C/Nc1cc(C)cc(C)c1 | inactive | 193% | 237% | inactive | 563 | inactive |
| COc1ccc(OC)c(CCNCc2ccc(C(=O)O)s2)c1 | inactive | 58.4% | 82.2% | inactive | 35.9 | inactive |
| N#Cc1c(Nc2ccccc2)c(/C=N/N=C/c2ccccc2)c[nH]c1=O | inactive | 35.5% | 81.7% | inactive | 211 | inactive |
| Cc1ccc(-c2cn3cccc(C)c3n2)cc1 | inactive | 35.6% | 86% | inactive | 167 | inactive |
| Cc1ccc(S(=O)(=O)c2cc3c(=O)n4ccccc4nc3n(C)c2=N)cc1 | inactive | 31.2% | 65.8% | inactive | 158 | inactive |
| O=C(NCc1ccc(F)cc1)C(c1ccccc1)N(CC1CCCO1)C(=O)Cn1nnc2ccccc21 (stereo not given) | inactive | 53.6% | 70.1% | inactive | 0 | inactive |

| SMILES | outcome [1] | fluorescence, percent of control (lower = inhibition) [2] | GTP binding, percent of control [3] | outcome [4] | GTP binding signal, raw median fluorescence (lower = inhibition) (MCF (arbitrary fluorescence units)) [5] | outcome [6] |
| --- | --- | --- | --- | --- | --- | --- |
| Cc1ccc(OCc2ccccc2C)c(C(=O)O)c1 | inactive | 58.3% | 207% | inactive | 54.4 | inactive |
| COc1ccccc1C(=O)N=Nc1c(O)[nH]c2ccc([N+](=O)[O-])cc12 | inactive | 23.9% | 51.1% | inactive | 115 | inactive |
| Oc1c(C=Nc2cccc3cccnc23)sc2ccccc12 | inactive | 93.4% | 177% | inactive | 199 | inactive |
| O=C(Cn1nc(-c2ccccc2)c2ccccc2c1=O)Nc1ccccn1 | inactive | 45.6% | 58.1% | inactive | 194 | inactive |
| O=C(O)CSc1ccc2nnc(-c3cccnc3)n2n1 | inactive | 35.6% | 73.9% | inactive | 151 | inactive |
| CCN1CCN(c2nc3c(c(=O)n(C)c(=O)n3C)n2Cc2cccc3ccccc23)CC1 | inactive | 43.1% | 92.2% | inactive | 314 | inactive |
| COc1ccc(CCNc2nc(=S)[nH]c3cc(OC)c(OC)cc23)cc1OC | inactive | 25.9% | 57.9% | inactive | 111 | inactive |
| O=c1/c(=C/c2ccc(CNS(=O)(=O)c3ccccc3)o2)sc2n1CCN=2 | inactive | 29% | 63.2% | inactive | 119 | inactive |
| Cc1ccc(C2=NN(S(=O)(=O)c3ccccc3)C(c3ccccc3O)C2)cc1 (stereo not given) | inactive | 50.2% | 104% | inactive | 158 | inactive |
| Cc1ccc(/C=C/C(=O)c2ccccc(=O)c2O)cc1C | inactive | 37.3% | 81.8% | inactive | 245 | inactive |
| COc1cccc(-n2nc3c(-n4ncc(C#N)c4N)nnc(C)c3c2C)c1 | inactive | 54.8% | 64.6% | inactive | 212 | inactive |
| CSc1ncccc1C(=O)OCC(=O)N1CCOCC1 | inactive | 84.4% | 160% | inactive | 170 | inactive |
| CC(C)OCCCn1c(=NC(=O)c2ccncc2)c(C#N)cc2c(=O)n3ccccc3nc21 | inactive | 88.2% | 160% | inactive | 161 | inactive |
| COc1cc(/C=N/Nc2ncnc3sc4c(c23)CCC4)ccc1O | inactive | 33.9% | 48.1% | inactive | 126 | inactive |
| O=C(Nc1ccc2nc(-c3cccs3)[nH]c2c1)c1cccs1 | inactive | 30.4% | 68.4% | inactive | 184 | inactive |
| COc1ccc(/C=C2\N=C(SC)SC2=O)cc1OC | inactive | 86.4% | 150% | inactive | 186 | inactive |
| COc1ccc(C(=O)N/C(=C\c2cccc([N+](=O)[O-])c2)C(=O)Nc2cccc(C(=O)O)c2)cc1 | inactive | 35.1% | 78.2% | inactive | 162 | inactive |
| O=C(O)c1ccccc1NCc1ccc(Cl)cc1 | inactive | 79.2% | 95.6% | inactive | 50.2 | inactive |
| Cc1noc(/C=C/c2ccc(-c3ccccc3Cl)o2)c1[N+](=O)[O-] | inactive | 125% | 171% | inactive | 199 | inactive |
| CCOc1cc(/C=N/Nc2nncc(-c3ccccc3)n2)ccc1O | inactive | 37.4% | 75.5% | inactive | 160 | inactive |

| SMILES | outcome [1] | fluorescence, percent of control (lower = inhibition) [2] | GTP binding, percent of control [3] | outcome [4] | GTP binding signal, raw median fluorescence (lower = inhibition) (MCF (arbitrary fluorescence units)) [5] | outcome [6] |
| --- | --- | --- | --- | --- | --- | --- |
| O=C(COc1ncnc2cc([N+](=O)[O-])ccc12)NC(=O)NC1CCCCC1 | inactive | 31.6% | 70.8% | inactive | 153 | inactive |
| COc1ccc2nc(/C(C#N)=C\c3ccc(C(=O)O)cc3)[nH]c2c1 | inactive | 31.4% | 72.6% | inactive | 189 | inactive |
| Cc1nc2cc(C(=O)NCc3ccc4c(c3)OCO4)ccc2n1-c1ccc(Br)cc1 | inactive | 42.6% | 62.2% | inactive | 172 | inactive |
| O=[N+]([O-])c1cccc(S(=O)(=O)N2CCCC2)c1 | inactive | 52.4% | 63.8% | inactive | 205 | inactive |
| Cc1cc2nc(/C(C#N)=C/c3ccncc3)[nH]c2cc1C | inactive | 30.6% | 76.7% | inactive | 245 | inactive |
| Cn1c(O)c(C2=c3ccccc3=NC2=O)[nH]c1=S | inactive | 37.9% | 83.1% | inactive | 214 | inactive |
| O=C(COc1cc(Cl)ccc1Cl)Nc1nnc(CC(=O)N2CCOCC2)s1 | inactive | 90.6% | 152% | inactive | 178 | inactive |
| CCCc1cc(-n2ccnc2)n2c(nc3ccccc32)c1C#N | inactive | 172% | 195% | inactive | 212 | inactive |
| O=C(O)c1ccccc1NCc1c(Cl)cccc1Cl | inactive | 59.4% | 87.4% | inactive | 30.2 | inactive |
| Cc1cc(C)n2nc(SCCOc3ccccc3)nc2n1 | inactive | 31.1% | 71.1% | inactive | 183 | inactive |
| O=C(Nn1cc(C(=O)N2CCN(c3ccccc3F)CC2)c2ccccc2c1=O)c1cnccn1 | inactive | 98.6% | 156% | inactive | 197 | inactive |
| Cn1cc(C=C2C(=O)CC(C)(C)CC2=O)c2ccccc21 | inactive | 49.4% | 66.4% | inactive | 180 | inactive |
| COc1ccc2nc(C)cc(SCC(=O)N/N=C/c3ccc(O)c(O)c3)c2c1 | inactive | 35% | 75.8% | inactive | 164 | inactive |
| COc1cc2nc(/C=C/c3ccc(N(C)C)cc3)sc2cc1SC | inactive | 121% | 122% | inactive | 238 | inactive |
| COCCn1c(N)c(C(=O)Nc2sc3c(c2C(=O)OC)CCCC3)c2nc3ccccc3nc21 | inactive | 52% | 108% | inactive | 120 | inactive |
| COc1cc(N2CCCC2)c(OC)cc1/C=C(/C#N)c1ccc(Br)cc1 | inactive | 104% | 117% | inactive | 258 | inactive |
| COc1ccc(C(=O)NC(=S)N2CC(C)OC(C)C2)cc1 (stereo not given) | inactive | 54.3% | 68.1% | inactive | 216 | inactive |
| COC(=O)c1cn(CCOc2ccccc2)c2ccccc12 | inactive | 34.2% | 83% | inactive | 225 | inactive |
| Nc1ccc(-c2cn3cccnc3n2)cc1 | inactive | 40.9% | 88.5% | inactive | 287 | inactive |
| CO/N=C/NC(=O)NOCc1ncc(C(F)(F)F)cc1Cl | inactive | 38.1% | 86.2% | inactive | 295 | inactive |
